D3 antag: D3 dopamine receptor (human) antagonism; max response, negative = inhibition, %; D3R cells, DiscoveRx beta-arrestin luminescence, antagonist mode; active compounds read low; AID 652054; P35462; actives 2.5% (n = 360,000); in the data active = max response below about -50%; inconclusive = no clear call, values can overlap the other calls; note: % is set by controls: 0 for no effect and ±100 for the full control effect
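Cells plated overnight at 1500 cells/well, then exposed to library compounds with dopamine controls for 90 minutes at 37 degrees C. DiscoveRx reagent added for 30–60 minutes at room temperature; luminescence read, quantitative HTS format.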
D1 antagonist: antagonists of human D1 dopamine receptor; P21728; HEK293 TREx D1 cells, calcium flux, dopamine EC80; active compounds read low; activity change, negative = inhibition, % at 10 µM; actives 3.2% (n = 360,000); in the data active = activity change below about -30%; note: % is set by controls: 0 for no effect and ±100 for the full control effect
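Allosteric or orthosteric antagonism assessed as attenuation of the calcium response to EC80 dopamine, added 180 s after compound, in induced HEK293 Trex D1 cells loaded with no-wash calcium dye.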
DRD3 agonist: activates the human D3 dopamine receptor; D3R DiscoveRx beta-arrestin cells, luminescence, 90 min; AID 652048; P35462; max activation, %; actives 0.58% (n = 410,000); in the data active = max activation above about 30%; note: 0% is about no effect
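Agonist-mode cell screen: cells plated at 1500/well and incubated overnight at 37 °C, then exposed to library compounds for 90 min at 37 °C. Detection reagent was added for 30–60 min at room temperature, and luminescence was read.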
ERG-DNA inh: blocks human ERG Ets domain binding to DNA; actives 0.028% (n = 370,000); P11308; Potency, µM (top dose mostly 76.9 µM), inactives show top-dose FP activity, negative = inhibition, hits mostly inhibitors; fluorescence polarization, His-ERG Ets domain / labelled DNA; active = well fitted inhibition curve with a large enough effect in the polarisation, with a control signal flat; inconclusive = small, poorly fitted or top-dose-only effect, or effect the other way, or a change in a side signal; inactive = no such curve, though single readings can be large or run the other way; the % refers to the polarisation;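 note: polarization taken with two DNA probes labelled with fluorescein and Texas red; potency is the fitted concentration of half-maximal effect; % of control where 0% means no effect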
Target sequence (P11308 whole entry, looked up, the tested form may be a part): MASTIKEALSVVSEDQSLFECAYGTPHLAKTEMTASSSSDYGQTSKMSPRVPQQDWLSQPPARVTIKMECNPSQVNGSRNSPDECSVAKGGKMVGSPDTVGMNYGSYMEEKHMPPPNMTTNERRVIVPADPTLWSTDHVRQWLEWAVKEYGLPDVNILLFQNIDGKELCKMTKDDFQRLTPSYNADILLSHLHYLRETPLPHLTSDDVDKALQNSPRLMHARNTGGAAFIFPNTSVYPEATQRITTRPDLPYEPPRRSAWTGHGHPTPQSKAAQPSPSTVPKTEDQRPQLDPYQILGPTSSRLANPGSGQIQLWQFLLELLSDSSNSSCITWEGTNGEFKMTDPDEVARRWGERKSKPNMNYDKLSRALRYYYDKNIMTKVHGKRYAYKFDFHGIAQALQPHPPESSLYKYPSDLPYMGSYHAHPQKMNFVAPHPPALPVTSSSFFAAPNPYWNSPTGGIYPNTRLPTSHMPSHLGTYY
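His-tagged ERG Ets domain (1 uM in the protein solution; 300mM KCl, 50mM Tris-HCl, 1mM EDTA, 1mM DTT, pH 7.5) received compound, then a probe mix of 5 nM fluorescein-DNA and 100nM Texas-615-DNA. Fluorescence polarization was read for both dyes.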
D1 ag: human D1 receptor agonism; P21728; HEK293 T-REx D1 cells, calcium flux, agonist mode; activation, % at 2 µM; actives 1% (n = 360,000); in the data active = activation above about 30%; note: 0% is about no effect
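Agonism was scored from calcium flux recorded over 180 s (1 read/s) after pintool compound addition, following a 10-cycle baseline. Cells were inducible force-coupled HEK293 TREx D1, plated overnight at 30 C and loaded with no-wash calcium dye.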
D1 potentiator: potentiators of human D1 dopamine receptor. P21728. HEK293 TREx D1 cells, calcium flux, dopamine EC20 potentiation. potentiation, % at 10 µM. actives 0.036% (n = 360,000). AID 504651; in the data active = potentiation above about 30%; note: 0% is about no effect
Numbers without * were called inactive; ? = inconclusive; . = no result given; [ ] = another dose, or the depositor's remark. In the library only some 6.1% were active in any assay of this set; here they are far more common.

SMILES	D3 antag	D1 antagonist	DRD3 agonist	ERG-DNA inh	D1 ag	D1 potentiator
CCN(CC)C1=CC2=CC(=C(C#N)C#N)CCC2CC1 (stereo not given)	8	-82*	-13	88%	487*	-10
CCN(c1ccccc1)S(=O)(=O)c1ccc(OCc2c(C)noc2C)cc1	0	-32*	0	10%	16	-7
O=C(COc1ccc(Nc2ccccc2)cc1)OCC(=O)N1CCCCC1	0	-37*	-1	-1%	11	-3
COc1cccc(-c2ccc3c(N)c(C(=O)c4ccc(Br)cc4)sc3n2)c1	.	-4	4	7%	81*	-1
O=C(CSc1nnc(NC(=O)NC2CCCCC2)s1)Nc1ccccc1F	.	.	-5	-7%	-2	-1
O=C(NCCN1CCN(c2ccccc2)CC1)c1cccn2c(=O)c3ccccc3nc12	10	-11	0	3%	2	-2
Fc1ccc(CSc2ccc(-c3ccco3)nn2)cc1	?	-85*	-1	1%	1	-7
Cc1nc(C)n(CC(O)COc2ccc3cc(Br)ccc3c2)n1 (stereo not given)	-15	-32*	4	1%	47*	-11
O=C(CSc1nc2ccccc2c(=O)n1-c1ccc(F)cc1)Nc1ccc(Cl)c(S(=O)(=O)N2CCOCC2)c1	-7	-52*	0	.	6	-4
COc1ccc(C2C(C(=O)N3CCN(c4ccccc4F)CC3)c3ccccc3C(=O)N2C)cc1 (stereo not given)	13	-83*	2	-8%	0	-4
Cc1ccccc1NC(=O)C(=O)NCCCN1CCOCC1	-2	-2	-1	6%	2	0
COc1ccc2[nH]c(C)c(C(=O)CN(C)C)c2c1	-14	-2	7	.	3	-1
Cc1ccc(S(=O)(=O)N(C)C)cc1NC(=O)C(C)N(C)CCOc1ccc(Cl)cc1 (stereo not given)	-10	-19	-5	2%	30*	.
O=C(NC1CCCCC1)c1cccc(OCc2ccccc2)c1	-8	-27	-7	-9%	37*	-2
Cc1n[nH]c(=S)c2nn(-c3ccccc3)c(C)c12	.	-33*	.	.	1	-9
COc1ccc(C(=O)COC(=O)[C@H](C)NS(=O)(=O)c2ccc(NC(C)=O)cc2)cc1OC	3	.	4	6%[15.4 µM]	.	.
Cc1cc(C)c(NC(=O)Cn2c(=O)n(-c3ccc(CC(=O)NCC4CCCO4)cc3)c(=O)c3ccccc32)c(C)c1 (stereo not given)	-27	-6	-3	1%	1	-6
CCOC(=O)c1oc2ccc(CNC(C)(C)C)c(Cl)c2c1C	?	-52*	-26	.	1	-14
Cc1cc(NC(=O)C(C)SCC(=O)Nc2ccccc2OC(F)F)no1 (stereo not given)	-13	-4	-10	-5%	4	-3
CCC(=O)c1ccccc1OCCCN1CCC(Cc2ccccc2)CC1	-102*	-19	-25	8%	16	-7
O=C(C1CCCCN1S(=O)(=O)c1ccccc1)N1CCN(C(c2ccccc2)c2ccccc2)CC1 (stereo not given)	-3	-30*	-22	-4%	8	2
Cc1ccccc1C(=O)Nc1sc(C)c(C)c1C(=O)c1ccccc1	-25	24	-1	?	3	3
Nc1c(C(=O)c2ccccc2)sc2c1c(=O)[nH]c(=O)n2-c1ccccc1	-53*	27	-27	5%	0	2
O=C1NN=C(c2ccc(Cl)cc2)CC1c1cccc(Cl)c1 (stereo not given)	-61*	15	9	1%	8	-1
Cc1cc(C)c(C(=O)COC(=O)CCn2c(C)csc2=O)cc1C	11	-3	3	-17%	11	2
SMILES	D3 antag	D1 antagonist	DRD3 agonist	ERG-DNA inh	D1 ag	D1 potentiator
Cc1cccc(C(=O)NC2CC3CCC(C2)N3C)c1 (stereo not given)	5	-25	-1	-1%	3	-4
COc1ccc(-n2c(=S)[nH]c3cc(C(=O)NCc4ccccc4OC)ccc3c2=O)c(OC)c1	-13	8	8	9%	11	-2
Cc1cccc(C(C)(C)C)c1OCCN1CCCC1	-93*	-32*	-36	1%	4	-5
c1ccc(-n2c(SCC3CCCCO3)nnc2-c2cccs2)cc1 (stereo not given)	0	-32*	-10	.	2	0
CC(Cc1cccs1)NC(=O)Nc1ccc([N+](=O)[O-])cc1 (stereo not given)	0	-35*	-7	0%	24	-4
CC1CCCN(S(=O)(=O)c2cnc[nH]2)C1 (stereo not given)	-16	6	33*	-11%	2	2
COc1ccc(Cl)cc1N/C(N)=N/c1nc(C)cc(C)n1	-22	-70*	15	17%	12	-6
CCN(CC)C(=O)c1sc2c(c1C)c(=O)n(-c1ccc(OC)cc1OC)c(=O)n2Cc1cc(C)ccc1C	.	13	-5	-2%	3	0
CCc1nc(SCC(=O)c2ccc(Cl)s2)c2oc3ccccc3c2n1	33	-1	2	6%	9	6
CCC(=O)N1CCc2cc(S(=O)(=O)N3CCCCCC3)ccc21	-3	-7	-5	3%	5	1
CCCN(CC(=O)Nc1ccc(Cl)cc1Cl)C(=O)/C=C/c1ccco1	-3	4	-7	1%	3	-8
Cc1cc(C(=O)N/N=C2/CC(C)CC(C)(C)C2)c(C)o1 (stereo not given)	6	-20	-4	12%	0	-9
